# According to PubChem BioAssay (EPA / NIEHS):
# Records with an inconclusive call do not appear. Calls of active or inactive are those of the source. The calls were made as follows: active = hit-call score of the fitted dose curve at least 0.9, where 1 is the maximum; inconclusive = response in the unintended direction; inactive = score below 0.9.
# Assays:
# [1] = target: rat CYP2A2, Cyp2a2 (gene 24895) (UniProt P15149); assay: NVS_ADME_rCYP2A2: NovaScreen (NVS) CYP450-related Enzyme Activity (ADME) Assay for rat CYP2A2 (AID 2283116)
# How it was run: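 Compounds first tested in duplicate at 10 uM, then in singleton concentration series up to 20 uM when over threshold. Activity of the recombinant enzyme read by fluorescence at 0.2 h, normalised to acetonitrile vehicle.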
# [2] = target: rat CYP2C11, Cyp2c11 (gene 29277) (UniProt P08683); assay: NVS_ADME_rCYP2C11: NovaScreen (NVS) CYP450-related Enzyme Activity (ADME) Assay for rat CYP2C11 (AID 2283118)
# How it was run: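 Screened first at 10 uM in duplicate, hits followed by concentration-response. Recombinant rat enzyme activity monitored by fluorescence 0.33 h post-dosing, normalised to acetonitrile negative control.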
# [3] = target: rat CYP2D1, Cyp2d1 (gene 266684) (UniProt P10633); assay: NVS_ADME_rCYP2D1: NovaScreen (NVS) CYP450-related Enzyme Activity (ADME) Assay for rat CYP2D1 (AID 2283122)
# How it was run: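 Rat CYP2D1 enzyme activity measured by fluorescence intensity in a cell-free format, 0.75 h post-dosing, acetonitrile as negative control. Screening at 10 uM in duplicate, with actives followed in concentration series up to 20 uM.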
# rat CYP3A1, gene 25642 = assay: NVS_ADME_rCYP3A1: NovaScreen (NVS) CYP450-related Enzyme Activity (ADME) Assay for rat CYP3A1 (AID 2283126)
# How it was run: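 Compounds went first at 10 uM duplicate, then to series with 20 uM maximum. Fluorescence from substrate turnover by the recombinant enzyme was measured 0.5 h post-dosing, inhibition scored against acetonitrile vehicle.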
# rat CYP2B1, gene 24300 = assay: NVS_ADME_rCYP2B1: NovaScreen (NVS) CYP450-related Enzyme Activity (ADME) Assay for rat CYP2B1 (AID 2283117)
# How it was run: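 Cell-free fluorescence enzyme assay, recombinant rat CYP2B1, 0.75 h after dosing. Single-concentration duplicates at 10 uM preceded concentration series (max 20 uM) for actives; acetonitrile as negative-control baseline.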
# [4] = target: human AKT serine/threonine Kinase 1 (AKT1), AKT1 (gene 207) (UniProt P31749); assay: NVS_ENZ_hAKT1: NovaScreen (NVS) Enzymatic Assay for human AKT serine/threonine Kinase 1 (AKT1) (AID 2283138)
# How it was run: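 Screening first at 25 uM (duplicate), with threshold-passing chemicals re-tested in concentration series to a 50 uM maximum. Kinase activity read by fluorescence with mobility-shift separation of substrate and product, 1 h after dosing, DMSO baseline.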
# [5] = target: rat CYP2C13, Cyp2c13 (gene 171521) (UniProt P20814); assay: NVS_ADME_rCYP2C13: NovaScreen (NVS) CYP450-related Enzyme Activity (ADME) Assay for rat CYP2C13 (AID 2283121)
# How it was run: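 Inhibition is read as decreased fluorescent product formation, referenced to acetonitrile vehicle. Cell-free recombinant rat Cyp2c13 reaction ran 0.75 hour; compounds first at 10 uM in duplicate, then concentration series for actives.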
# [6] = target: human Acetylcholinesterase (AChE), ACHE (gene 43) (UniProt P22303); assay: NVS_ENZ_hAChE: NovaScreen (NVS) Enzymatic Assay for human Acetylcholinesterase (AChE) (AID 2283129)
# How it was run: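 Actives from a duplicate single-point screen (25 uM) were followed up in concentration series. Enzyme activity read by absorbance (colorimetric) 0.33 hour after dosing, cell-free, normalized to DMSO, with loss of signal scored.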
# [7] = target: rat CYP2C12, Cyp2c12 (gene 25011) (UniProt P11510); assay: NVS_ADME_rCYP2C12: NovaScreen (NVS) CYP450-related Enzyme Activity (ADME) Assay for rat CYP2C12 (AID 2283119)
# How it was run: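 Fluorescent-substrate turnover by recombinant rat CYP2C12, measured at 0.5 h, normalized to acetonitrile vehicle. Chemicals screened first at a single 10 uM concentration in duplicate, with concentration series for actives.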
# [8] = target: human Caspase 4 (CASP4), CASP4 (gene 837) (UniProt P49662); assay: NVS_ENZ_hCASP4: NovaScreen (NVS) Enzymatic Assay for human Caspase 4 (CASP4) (AID 2283143)
# How it was run: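 Compounds were first tested in duplicate at 25 uM, and hits were titrated singly to a 50 uM maximum. Recombinant protease from E. coli was read by fluorescence 2 h post-dose, and activity loss was fitted against the DMSO baseline.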
# [9] = target: human Caspase 2 (CASP2), CASP2 (gene 835) (UniProt P42575); assay: NVS_ENZ_hCASP2: NovaScreen (NVS) Enzymatic Assay for human Caspase 2 (CASP2) (AID 2283135)
# How it was run: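 Single-point duplicate testing at 25 uM preceded concentration series topping at 50 uM. Activity of the recombinant E. coli-derived protease was followed by fluorescent substrate cleavage 1 h post-dosing, relative to DMSO.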
# Caspase-1 (Homo sapiens) = Caspase-1 (Homo sapiens) (UniProt P29466); assay: NVS_ENZ_hCASP1: NovaScreen (NVS) Enzymatic Assay for human Caspase 1 (CASP1) (AID 2283132)
# How it was run: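 Compounds were first tested in duplicate at 25 uM, with follow-up concentration series up to 50 uM. The bacterially expressed enzyme was read by fluorescence at 1 h post-dosing. Signal loss versus DMSO baseline indicates reduced enzyme activity.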
# [10] = target: human Beta-secretase (BACE), BACE1 (gene 23621) (UniProt P56817); assay: NVS_ENZ_hBACE: NovaScreen (NVS) Enzymatic Assay for human Beta-secretase (BACE) (AID 2283140);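 also: hits are inhibitors that reduce fluorescent substrate signal versus DMSO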
# How it was run: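 Enzyme from SF9 cells was incubated 1 hour with compound and fluorogenic substrate, activity read by fluorescence. Single-concentration duplicates at 25 uM preceded concentration-response follow-up; fitting relative to DMSO baseline.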
# [11] = target: human Caspase 5 (CASP5), CASP5 (gene 838) (UniProt P51878); assay: NVS_ENZ_hCASP5: NovaScreen (NVS) Enzymatic Assay for human Caspase 5 (CASP5) (AID 2283137)
# How it was run: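 Loss of fluorescent signal versus DMSO scored for E. coli-derived human CASP5 cleaving a fluorescent substrate, 2 h post-dosing; compounds first tested at 25 uM in duplicate, hits rerun in concentration series with 50 uM top concentration.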
# [12] = target: human Caspase 10 (CASP10), CASP10 (gene 843) (UniProt Q92851); assay: NVS_ENZ_hCASP10: NovaScreen (NVS) Enzymatic Assay for human Caspase 10 (CASP10) (AID 2283133)
# How it was run: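 Fluorescence-intensity enzyme read-out of E. coli-expressed CASP10 activity, 1 h after compound. Single-point duplicates at 25 uM preceded concentration-response testing (top 50 uM) of hits; inhibition expressed as signal loss versus DMSO.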
# Caspase-3 (Homo sapiens) = Caspase-3 (Homo sapiens) (UniProt P42574); assay: NVS_ENZ_hCASP3: NovaScreen (NVS) Enzymatic Assay for human Caspase 3 (CASP3) (AID 2283139)
# How it was run: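 Single-concentration screening at 25 uM in duplicate, with concentration-response follow-up to a 50 uM maximum for chemicals passing the threshold. Caspase-3 (human, E. coli-expressed) activity was read as substrate fluorescence after 1 h, with loss of signal relative to DMSO.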
# [13] = target: human Aurora Kinase A - serine/threonine-protein Kinase 6 (AurA), AURKA (gene 6790) (UniProt O14965); assay: NVS_ENZ_hAurA: NovaScreen (NVS) Enzymatic Assay for human Aurora Kinase A - serine/threonine-protein Kinase 6 (AurA) (AID 2283142)
# How it was run: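 Recombinant human AurA activity read by fluorescence after mobility-shift separation of product from substrate; 1 hour incubation. Chemicals first run in duplicate at 25 uM, then concentration series to 50 uM if over threshold; fitted relative to DMSO.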
# Sequence of rat CYP2C13, Cyp2c13 (gene 171521) (P20814 whole entry, looked up): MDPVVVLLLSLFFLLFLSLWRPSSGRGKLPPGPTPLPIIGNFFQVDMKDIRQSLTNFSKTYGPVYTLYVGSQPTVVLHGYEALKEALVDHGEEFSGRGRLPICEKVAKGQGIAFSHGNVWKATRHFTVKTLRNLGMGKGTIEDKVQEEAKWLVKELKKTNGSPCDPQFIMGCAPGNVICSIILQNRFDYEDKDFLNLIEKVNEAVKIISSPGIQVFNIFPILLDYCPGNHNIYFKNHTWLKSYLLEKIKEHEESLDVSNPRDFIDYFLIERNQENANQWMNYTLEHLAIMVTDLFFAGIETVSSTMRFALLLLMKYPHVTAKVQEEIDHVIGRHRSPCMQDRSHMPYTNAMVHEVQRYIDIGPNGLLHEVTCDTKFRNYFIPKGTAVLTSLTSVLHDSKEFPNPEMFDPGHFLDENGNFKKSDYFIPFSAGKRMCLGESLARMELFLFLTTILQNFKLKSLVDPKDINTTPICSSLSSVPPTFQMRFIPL
# Sequence of rat CYP2A2, Cyp2a2 (gene 24895) (P15149 whole entry, looked up): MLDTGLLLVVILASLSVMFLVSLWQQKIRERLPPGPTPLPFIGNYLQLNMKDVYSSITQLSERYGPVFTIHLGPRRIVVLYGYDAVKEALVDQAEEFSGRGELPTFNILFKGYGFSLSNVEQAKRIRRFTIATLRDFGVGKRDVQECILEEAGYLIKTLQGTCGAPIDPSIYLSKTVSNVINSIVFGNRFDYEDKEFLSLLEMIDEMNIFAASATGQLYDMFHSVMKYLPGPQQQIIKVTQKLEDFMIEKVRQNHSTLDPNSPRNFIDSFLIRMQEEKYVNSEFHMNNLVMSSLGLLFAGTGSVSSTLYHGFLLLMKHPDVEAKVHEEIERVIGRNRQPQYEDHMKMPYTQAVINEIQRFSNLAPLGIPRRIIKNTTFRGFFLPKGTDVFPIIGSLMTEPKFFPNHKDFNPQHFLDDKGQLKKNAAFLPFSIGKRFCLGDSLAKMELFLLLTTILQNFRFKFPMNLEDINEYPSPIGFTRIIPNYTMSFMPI
# Sequence of rat CYP2C11, Cyp2c11 (gene 29277) (P08683 whole entry, looked up): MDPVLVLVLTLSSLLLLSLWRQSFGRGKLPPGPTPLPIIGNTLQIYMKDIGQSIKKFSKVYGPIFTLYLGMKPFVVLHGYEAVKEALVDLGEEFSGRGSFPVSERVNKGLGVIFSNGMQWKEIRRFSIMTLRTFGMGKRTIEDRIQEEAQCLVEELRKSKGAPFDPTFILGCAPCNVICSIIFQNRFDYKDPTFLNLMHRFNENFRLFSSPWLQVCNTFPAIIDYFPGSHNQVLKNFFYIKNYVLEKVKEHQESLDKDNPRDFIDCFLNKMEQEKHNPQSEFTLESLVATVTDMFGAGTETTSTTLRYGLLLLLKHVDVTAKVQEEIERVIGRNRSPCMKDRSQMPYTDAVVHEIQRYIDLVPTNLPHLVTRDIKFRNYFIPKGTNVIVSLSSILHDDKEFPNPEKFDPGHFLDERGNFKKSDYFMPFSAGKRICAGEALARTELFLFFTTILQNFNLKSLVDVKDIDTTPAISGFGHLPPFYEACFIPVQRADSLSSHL
# Sequence of rat CYP2C12, Cyp2c12 (gene 25011) (P11510 whole entry, looked up): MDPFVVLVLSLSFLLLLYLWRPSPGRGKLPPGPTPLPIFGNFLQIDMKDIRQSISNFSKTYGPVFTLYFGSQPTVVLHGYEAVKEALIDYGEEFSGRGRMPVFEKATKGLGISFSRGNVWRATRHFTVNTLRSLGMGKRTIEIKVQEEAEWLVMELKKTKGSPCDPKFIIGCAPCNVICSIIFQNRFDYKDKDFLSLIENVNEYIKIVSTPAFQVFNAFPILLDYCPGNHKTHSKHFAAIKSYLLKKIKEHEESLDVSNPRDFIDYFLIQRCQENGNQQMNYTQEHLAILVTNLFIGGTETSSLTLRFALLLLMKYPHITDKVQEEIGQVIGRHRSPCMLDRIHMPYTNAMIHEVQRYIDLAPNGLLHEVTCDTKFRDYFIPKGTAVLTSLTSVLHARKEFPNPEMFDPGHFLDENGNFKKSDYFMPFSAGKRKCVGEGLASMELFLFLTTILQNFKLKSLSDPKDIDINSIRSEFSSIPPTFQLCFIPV
# Sequence of rat CYP2D1, Cyp2d1 (gene 266684) (P10633 whole entry, looked up): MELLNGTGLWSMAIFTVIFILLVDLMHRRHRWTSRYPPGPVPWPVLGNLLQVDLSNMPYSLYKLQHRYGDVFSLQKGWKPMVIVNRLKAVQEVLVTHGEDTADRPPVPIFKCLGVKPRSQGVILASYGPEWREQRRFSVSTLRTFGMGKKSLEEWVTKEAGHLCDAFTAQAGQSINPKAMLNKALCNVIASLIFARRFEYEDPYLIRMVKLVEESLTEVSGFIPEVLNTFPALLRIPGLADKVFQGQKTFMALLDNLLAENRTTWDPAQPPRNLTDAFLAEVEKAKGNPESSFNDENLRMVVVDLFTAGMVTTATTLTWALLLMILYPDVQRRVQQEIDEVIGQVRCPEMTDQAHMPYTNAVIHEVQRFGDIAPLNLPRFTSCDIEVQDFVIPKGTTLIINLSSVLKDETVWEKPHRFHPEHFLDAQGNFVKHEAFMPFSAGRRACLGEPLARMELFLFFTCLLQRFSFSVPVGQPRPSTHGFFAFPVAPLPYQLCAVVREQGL
# Sequence of Caspase-1 (Homo sapiens) (P29466 whole entry, looked up): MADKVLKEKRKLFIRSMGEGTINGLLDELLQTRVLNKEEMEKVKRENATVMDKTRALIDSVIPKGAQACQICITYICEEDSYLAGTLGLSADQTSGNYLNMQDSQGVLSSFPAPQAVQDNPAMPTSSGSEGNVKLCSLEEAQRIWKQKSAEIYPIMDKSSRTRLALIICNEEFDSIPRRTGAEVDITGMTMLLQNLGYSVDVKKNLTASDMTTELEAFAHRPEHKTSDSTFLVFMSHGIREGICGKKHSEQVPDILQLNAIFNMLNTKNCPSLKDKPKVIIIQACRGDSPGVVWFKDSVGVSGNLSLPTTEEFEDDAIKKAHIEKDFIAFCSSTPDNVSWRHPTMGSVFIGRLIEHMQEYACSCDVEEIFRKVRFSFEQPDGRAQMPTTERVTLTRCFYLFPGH
# Sequence of human Beta-secretase (BACE), BACE1 (gene 23621) (P56817 whole entry, looked up): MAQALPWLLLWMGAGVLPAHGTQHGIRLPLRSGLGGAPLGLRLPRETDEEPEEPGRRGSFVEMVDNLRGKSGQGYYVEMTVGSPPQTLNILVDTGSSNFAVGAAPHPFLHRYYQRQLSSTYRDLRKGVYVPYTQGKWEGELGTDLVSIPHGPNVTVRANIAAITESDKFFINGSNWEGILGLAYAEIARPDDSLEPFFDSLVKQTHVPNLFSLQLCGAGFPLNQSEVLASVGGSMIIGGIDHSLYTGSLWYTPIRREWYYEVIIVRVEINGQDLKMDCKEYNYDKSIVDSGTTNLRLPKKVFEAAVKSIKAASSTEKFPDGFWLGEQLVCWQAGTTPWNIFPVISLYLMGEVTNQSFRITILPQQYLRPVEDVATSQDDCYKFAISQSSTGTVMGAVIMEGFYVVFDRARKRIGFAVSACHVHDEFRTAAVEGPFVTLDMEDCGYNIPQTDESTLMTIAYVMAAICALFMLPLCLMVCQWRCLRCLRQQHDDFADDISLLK
# Sequence of human Caspase 2 (CASP2), CASP2 (gene 835) (P42575 whole entry, looked up): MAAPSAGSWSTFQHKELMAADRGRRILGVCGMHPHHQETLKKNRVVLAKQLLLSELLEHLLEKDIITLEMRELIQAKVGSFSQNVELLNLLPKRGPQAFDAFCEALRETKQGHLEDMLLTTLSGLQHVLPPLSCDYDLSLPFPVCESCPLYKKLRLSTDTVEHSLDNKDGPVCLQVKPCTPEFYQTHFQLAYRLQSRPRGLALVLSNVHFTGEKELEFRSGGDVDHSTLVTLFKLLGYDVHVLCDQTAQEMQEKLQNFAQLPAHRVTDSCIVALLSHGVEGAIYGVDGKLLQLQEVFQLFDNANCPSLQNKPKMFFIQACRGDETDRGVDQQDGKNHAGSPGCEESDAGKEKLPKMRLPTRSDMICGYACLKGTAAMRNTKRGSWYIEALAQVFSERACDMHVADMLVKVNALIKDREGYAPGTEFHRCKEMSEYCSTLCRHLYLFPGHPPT
# Sequence of human Caspase 5 (CASP5), CASP5 (gene 838) (P51878 whole entry, looked up): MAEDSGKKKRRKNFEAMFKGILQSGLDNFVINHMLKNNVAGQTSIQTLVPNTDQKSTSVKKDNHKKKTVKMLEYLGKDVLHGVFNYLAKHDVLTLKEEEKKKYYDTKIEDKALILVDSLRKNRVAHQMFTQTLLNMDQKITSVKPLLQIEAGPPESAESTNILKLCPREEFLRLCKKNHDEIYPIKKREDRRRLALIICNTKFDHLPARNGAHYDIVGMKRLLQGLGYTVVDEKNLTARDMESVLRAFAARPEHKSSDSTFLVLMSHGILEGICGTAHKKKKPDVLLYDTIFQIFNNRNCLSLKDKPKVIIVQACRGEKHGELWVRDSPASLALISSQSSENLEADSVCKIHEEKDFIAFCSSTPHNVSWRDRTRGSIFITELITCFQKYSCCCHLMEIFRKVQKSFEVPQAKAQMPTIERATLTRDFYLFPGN
# Sequence of human Acetylcholinesterase (AChE), ACHE (gene 43) (P22303 whole entry, looked up): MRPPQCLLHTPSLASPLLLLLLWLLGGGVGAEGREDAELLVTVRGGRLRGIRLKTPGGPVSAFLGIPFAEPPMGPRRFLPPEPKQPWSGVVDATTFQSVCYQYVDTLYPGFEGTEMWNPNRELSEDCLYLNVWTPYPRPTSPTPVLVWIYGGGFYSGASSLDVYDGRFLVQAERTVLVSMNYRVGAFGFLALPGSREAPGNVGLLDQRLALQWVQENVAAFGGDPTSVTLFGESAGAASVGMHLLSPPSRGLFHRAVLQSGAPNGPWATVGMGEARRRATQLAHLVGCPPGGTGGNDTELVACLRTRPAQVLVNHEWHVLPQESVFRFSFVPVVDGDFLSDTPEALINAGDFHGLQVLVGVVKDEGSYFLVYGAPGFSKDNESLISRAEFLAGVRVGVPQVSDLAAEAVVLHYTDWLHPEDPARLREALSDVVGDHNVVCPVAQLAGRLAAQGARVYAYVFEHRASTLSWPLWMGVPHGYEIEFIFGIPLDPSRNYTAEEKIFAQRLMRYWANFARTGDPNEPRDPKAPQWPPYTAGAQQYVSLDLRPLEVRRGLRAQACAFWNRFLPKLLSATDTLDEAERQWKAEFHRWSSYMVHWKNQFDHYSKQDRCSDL
smiles,measurement,setting,value
CCOc1cc(C(C)(C)C)ccc1C1COC(c2c(F)cccc2F)=N1 (stereo unspecified),AC50,[1],1150 nM (active)
same,AC50,[2],10000 nM (active)
Nc1cnn(-c2ccccc2)c(=O)c1Cl,AC50,[3],2370 nM (active)
same,AC50,"rat CYP3A1, gene 25642",7350 nM (active)
N#Cc1c(Cl)cccc1Cl,outcome,"rat CYP2B1, gene 24300",inactive
same,outcome,[4],inactive
COP(=S)(OC)SCn1nnc2ccccc2c1=O,AC50,[1],5470 nM (active)
same,AC50,"rat CYP2B1, gene 24300",3350 nM (active)
same,AC50,[2],419 nM (active)
same,AC50,[5],3030 nM (active)
same,AC50,[3],6920 nM (active)
same,AC50,"rat CYP3A1, gene 25642",3020 nM (active)
same,outcome,[6],inactive
CCCCC(O)(Cn1cncn1)c1ccc(Cl)cc1Cl (stereo unspecified),AC50,[1],12.6 nM (active)
same,AC50,"rat CYP2B1, gene 24300",54.7 nM (active)
same,AC50,[2],1850 nM (active)
same,AC50,[7],1580 nM (active)
same,AC50,[5],655 nM (active)
same,AC50,[3],951 nM (active)
same,AC50,"rat CYP3A1, gene 25642",995 nM (active)
same,AC50,[8],9080 nM (active)
CCCN(CC)CC1COC2(CCC(C(C)(C)C)CC2)O1 (stereo unspecified),outcome,[1],inactive
same,outcome,"rat CYP2B1, gene 24300",inactive
CCCCC(C#N)(Cn1cncn1)c1ccc(Cl)cc1 (stereo unspecified),AC50,[1],238 nM (active)
same,AC50,"rat CYP2B1, gene 24300",1640 nM (active)
same,AC50,[2],2390 nM (active)
same,AC50,[7],4510 nM (active)
same,AC50,[5],4370 nM (active)
same,AC50,[3],8640 nM (active)
same,AC50,"rat CYP3A1, gene 25642",3820 nM (active)
O=C1C2CC=CCC2C(=O)N1SC(Cl)(Cl)Cl (stereo unspecified),outcome,[7],inactive
same,outcome,[9],inactive
CC(C)C1(C)N=C(c2ncccc2C(=O)O)NC1=O (stereo unspecified),AC50,[1],6920 nM (active)
same,outcome,"rat CYP2B1, gene 24300",inactive
CC(C)=CC1C(C(=O)OCc2coc(Cc3ccccc3)c2)C1(C)C (stereo unspecified),AC50,[3],5370 nM (active)
same,outcome,Caspase-1 (Homo sapiens),inactive
same,AC50,[10],40500 nM (active)
Cc1c(COC(=O)[C@@H]2[C@H](/C=C(\Cl)C(F)(F)F)C2(C)C)cccc1-c1ccccc1,outcome,[1],inactive
same,outcome,[10],inactive
CO/N=C(/C1=NOCCO1)c1ccccc1Oc1ncnc(Oc2ccccc2Cl)c1F,AC50,[2],779 nM (active)
same,AC50,"rat CYP3A1, gene 25642",705 nM (active)
O=c1n(Cl)c(=O)n(Cl)c(=O)n1Cl,outcome,Caspase-1 (Homo sapiens),inactive
same,outcome,[11],inactive
COc1cc(OC)nc(NC(=O)NS(=O)(=O)c2ncccc2OCC(F)(F)F)n1,outcome,Caspase-1 (Homo sapiens),inactive
Nc1c(Cl)c(Cl)nc(C(=O)O)c1Cl,AC50,[12],10500 nM (active)
same,outcome,[11],inactive
CN/C(=N\[N+](=O)[O-])NCc1cnc(Cl)s1,outcome,[9],inactive
CCOc1nc(C(Cl)(Cl)Cl)ns1,outcome,Caspase-3 (Homo sapiens),inactive
CC1(C)C(C=C(Cl)Cl)C1C(=O)OC(C#N)c1cccc(Oc2ccccc2)c1 (stereo unspecified),outcome,[10],inactive
CC1(C)C(C(=O)OC(C#N)c2cccc(Oc3ccccc3)c2)C1(C)C (stereo unspecified),AC50,[10],2800 nM (active)
CCCC(=NOCC)C1=C(O)CC(CC(C)SCC)CC1=O (stereo unspecified),outcome,[13],inactive
